A selection: hits, their analogues and other compounds. The true share with any hit is near 4.8%.
DAX1 inh-1 = blocks DAX1 repression of SF-1 activated StAR promoter; HEK293T StAR-luciferase reporter, SF-1/DAX-1 repression relief; inhibition, % at 6.8 µM; 1.1% of 370,000 active; AID 652010;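 active means inhibition above the mean over all tested compounds plus 3 SD, cut at about 3.6% in these data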;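 further: 0% = DAX-1 cells with DMSO and 100% = cells lacking DAX-1 with DMSO; higher inhibition means more luminescence from relief of DAX-1 repression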
ssDAF-12 act = activators of S. stercoralis DAF-12 nuclear receptor | 1% of 370,000 active | AID 652126 | activation, % at 6.8 µM | HEK293 ssDAF-12/GRIP1 lit1-tk-luc reporter, luminescence; % of 3 µM dafachronic acid response;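 active means activation above the mean over all tested compounds plus 3 SD, cut at about 0.9% in these data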;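 further: 0% = DMSO-only wells and 100% = 3 µM delta7-dafachronic acid wells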
DAX1 inh-2 = inhibits human nuclear receptor DAX1; HEK293 Gal4-DAX1 luciferase reporter, luminescence; inhibition, % at 6.75 µM; 0.99% of 340,000 active; AID 504766;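 active means inhibition above the mean over all tested compounds plus 3 SD, cut at about 4.2% in these data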;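 further: 0% = DAX1-transfected cells with DMSO and 100% = empty-vector control cells with DMSO; inhibition shows as a rise in luminescence from relieved DAX1 repression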
SMARCA2 activ = increases SMARCA2 function in MMTV reporter cells | MG213 cells, MMTV-luciferase reporter, dexamethasone, overnight | activation, % at 9.1 µM | 1% of 370,000 active; in the data active means activation above about 7.8%;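 further: 0% = vehicle wells and 100% = reference activator wells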
hcDAF12 agonist = activators of H. contortus DAF-12 nuclear receptor; HEK293 hcDAF-12 lit1-tk-luc reporter, luminescence; 0% DMSO, 100% Δ7-dafachronic acid; activation, % at 6.8 µM; 1.4% of 370,000 active;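 active means activation above the mean of all tested compounds plus 3 SD, cut at about 5.5% in these data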;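 further: 100% = response to 3 µM Δ7-dafachronic acid high control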
hgDAF12 agonist = activates the H. glycines DAF-12 receptor ligand-binding domain. HEK293 GAL4-hgDAF12 UAS-luciferase reporter, agonist luminescence; normalized to butyrate control. activation, % at 6.8 µM. 1.8% of 370,000 active. AID 687014;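 active means activation above a cutoff set at the mean of all screened compounds plus 3 SD, cut at about 10% in these data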;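 further: 0% = DMSO wells and 100% = sodium butyrate wells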
hgDAF12 conf = hgDAF-12 agonism, confirmation assay | shares compounds with hgDAF12 agonist | HEK293 GAL4-hgDAF12 luciferase reporter, agonist mode; percent of butyrate response | activation, % at 6.8 µM | 80% of 3,300 active;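 active means mean activation over triplicate wells above the hit cutoff derived from the earlier primary screen, cut at about 11% in these data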;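 further: 0% = DMSO low control and 100% = 2 mM sodium butyrate high control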
LXRb DAF12 ctr = LXR-beta agonism as DAF-12 counter-screen; 3,300 tested, under 10 active; shares compounds with hgDAF12 agonist; activation, % at 6.8 µM; HEK293 Gal4-LXR luciferase reporter, 24 h; AID 743051;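 active means mean activation of the triplicate above a set limit carried over from the primary screen, none filed active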
Target sequence (P55055 whole entry, looked up, the tested form may be a part): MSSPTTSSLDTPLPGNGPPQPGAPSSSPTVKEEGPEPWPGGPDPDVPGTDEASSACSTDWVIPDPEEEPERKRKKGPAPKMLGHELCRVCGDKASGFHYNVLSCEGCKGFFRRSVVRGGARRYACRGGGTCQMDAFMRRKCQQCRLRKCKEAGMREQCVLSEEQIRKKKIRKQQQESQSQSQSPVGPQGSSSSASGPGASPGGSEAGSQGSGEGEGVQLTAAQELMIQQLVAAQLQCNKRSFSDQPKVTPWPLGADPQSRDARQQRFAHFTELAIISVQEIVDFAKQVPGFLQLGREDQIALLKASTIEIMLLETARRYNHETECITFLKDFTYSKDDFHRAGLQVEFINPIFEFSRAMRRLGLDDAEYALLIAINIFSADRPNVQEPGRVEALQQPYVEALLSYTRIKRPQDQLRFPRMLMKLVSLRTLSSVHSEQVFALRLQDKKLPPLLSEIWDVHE
Starred values were filed as active, the others as inactive; . = not tested or not shown.

SMILES	DAX1 inh-1	ssDAF-12 act	DAX1 inh-2	SMARCA2 activ	hcDAF12 agonist	hgDAF12 agonist	hgDAF12 conf	LXRb DAF12 ctr
CC1=C(C(=O)N2CCOCC2)CC(CC(=O)NC(c2ccccc2)c2ccccc2)C(=O)N1CCCN1CCCC1=O (stereo not given)	-0.4	0.1	-0.1	-2.4	-0.6	-0.3	.	.
CCC(C)NCC(=O)Nc1ccc(-c2nc3cc(NC(=O)CNC(C)CC)ccc3o2)cc1 (stereo not given)	-1.3	-1.2	-0.4	1.0	0.7	4.1	.	.
COc1ccc(CN(C)C[C@@H]2OCCCC[C@H](C)Oc3ccc(NC(=O)Nc4ccc(F)cc4)cc3C(=O)N([C@H](C)CO)C[C@H]2C)cc1	-0.1	-0.8	1.5	0.4	-0.2	1.6	.	.
COc1cccc(-c2nnc(-c3ccc(C)o3)o2)c1	4.1*	0.3	-0.1	5.0	4.9	14.1*	18.6*	0.9
C/C(=N\Nc1nccnc1Cl)c1ccc(O)cc1	2.0	0.8	0.3	6.9	6.5*	16.3*	11.0*	0.4
C=CCOc1c(CNc2cccc(C(=O)O)c2)cccc1OCC	0.5	-1.2	0.6	-0.4	-0.7	-0.1	.	.
COc1ccc(/C=C2/SC(=S)N(Cc3ccccc3)C2=O)cc1O	0.0	-0.9	-1.4	-0.2	0.1	-0.7	.	.
C[C@@H](C(=O)Nc1ccc2c(c1)OCCO2)n1nnc2ccccc2c1=O	0.8	0.2	2.0	7.8	1.9	13.5*	13.7*	0.7
O=C(Nc1ccc2c(c1)CCC2)c1cnc(Cl)c(Cl)c1	2.1	1.1*	2.1	3.4	3.7	14.8*	19.1*	0.6
CCN1CCCCC(NC(=O)c2ccc(C)cc2)C1=O (stereo not given)	0.2	-0.8	.	-5.2	0.0	0.1	.	.
S=C(NCCCN1CCOCC1)N1CCN(c2cccc(Cl)c2)CC1	-0.4	-1.1	0.2	-3.7	-1.8	-1.1	.	.
O=C1/C(=C/c2ccccc2)CCCc2ccccc21	0.6	0.3	-0.2	1.0	3.1	13.6*	11.0*	0.4
O=C(C=Cc1ccc2c(c1)OCO2)c1ccccc1	0.3	-0.3	0.9	7.4	2.7	13.4*	10.8*	0.2
O=C1C[C@H](c2ccc3ccccc3c2)N=C2N1/C(=C\c1ccccc1)[C@@H](c1ccccc1C(F)(F)F)N2Cc1ccc2c(c1)OCO2	.	-1.6	.	.	2.2	5.5	.	.
Cc1nc2cc(NC(=O)c3ccc(Cl)cc3)ccc2n1C	2.3	-0.2	0.5	2.4	3.9	13.3*	16.3*	0.9
NC(=O)c1ccc2nc(-c3ccccc3)c(-c3ccccc3)nc2c1	-0.1	-1.2	0.1	1.1	1.4	-1.5	.	.
O=C(Nc1ccc2c(c1)OCCO2)NC1CCCCC1	2.5	0.5	0.0	4.2	5.2	13.5*	16.4*	0.7
O=C1c2cccc3cccc(c23)C(=O)N1c1ccccc1Cl	-0.9	-1.4	-0.9	-0.7	-3.3	-3.9	.	.
O=C(NCCc1ccccc1)Nc1ccc2c(c1)OCO2	3.5	0.7	2.0	7.8*	3.1	16.3*	16.6*	0.6
O=C1CCCC(O)=C1N=Nc1ccc2c(c1)OCO2	0.2	-0.9	2.7	7.7	5.9*	14.5*	9.0	0.6
COc1ccc(NC(=O)C(OC(=O)c2cnccn2)c2ccccc2)cc1Cl (stereo not given)	-1.9	-0.6	0.1	3.9	-0.5	1.8	.	.
C/C(=N\Nc1ccc([N+](=O)[O-])cc1)c1ccc(O)cc1	0.6	-0.8	.	-3.3	2.2	16.3*	8.7	0.2
CCc1ccc(-c2cn3c(n2)SCC3)cc1	4.0*	0.5	1.5	1.3	1.8	16.4*	14.4*	0.7
Fc1ccc(CNC2CCN(Cc3ccccc3)CC2)cc1	0.7	-0.2	2.3	-2.3	-1.1	3.8	.	.
CC(C)NC(=O)Cn1nnc(-c2ccccc2)c1COc1ccc2ccccc2c1	-0.1	-1.8	.	-0.9	-3.0	-2.9	.	.
SMILES	DAX1 inh-1	ssDAF-12 act	DAX1 inh-2	SMARCA2 activ	hcDAF12 agonist	hgDAF12 agonist	hgDAF12 conf	LXRb DAF12 ctr
O=P(OC1CCCCC1)(OC1CCCCC1)C(O)c1ccccc1 (stereo not given)	-0.3	-1.2	-1.2	-4.6	-1.1	-1.5	.	.
CCCNC(=O)C1(C)CCN(C(=O)c2ccccc2OC)C1 (stereo not given)	2.0	-1.1	.	-6.3	-0.3	-3.1	.	.
O=C(Nc1ccc2c(c1)OCO2)Nc1ccc2c(c1)OCO2	4.0*	0.5	1.4	3.6	5.2	22.2*	16.8*	0.7
Cc1ccc2nc(-c3ccc(N4C(=N)SC5CS(=O)(=O)CC54)cc3)sc2c1 (stereo not given)	1.3	-0.1	0.6	5.0	1.6	13.8*	12.8*	0.4
Cc1ccnc2nc(C(=O)OCC(=O)N(C)C3CCCCC3)nn12	0.5	-0.9	-0.4	-0.9	0.0	1.9	.	.
Cc1ccc(NC(=S)c2ccncc2)c(C)c1	-0.5	0.3	0.6	-0.3	1.4	-3.4	.	.
O=C(CSc1ccccc1)NCCc1ccc(F)cc1	-0.5	-1.1	0.6	5.1	-1.1	2.1	.	.
Cn1ncc(Cl)c1C(=O)NCc1ccc2c(c1)OCO2	-6.6	-1.0	-0.9	-1.0	-1.8	-1.2	.	.
Oc1ccc(Nc2nc(-c3cccnc3)cs2)cc1	.	.	-0.3	.	.	.	.	.
O=C(N/N=C/C(Cl)=C/c1ccccc1)c1ccccn1	3.3	-0.5	2.9	7.0	4.3	15.3*	12.3*	0.5
COC(=O)c1ccc(COn2nnc3ccccc32)cc1	3.4	-0.1	0.2	4.4	3.8	17.5*	14.0*	0.8
O=C(Nc1ccc2c(c1)CCC2)c1cccs1	3.4	1.2*	0.7	0.8	2.7	15.9*	17.3*	0.7
Cc1cc(/C=N/NC(=O)c2ccoc2C)cc(C)c1O	4.3*	0.1	4.8*	0.4	3.2	18.4*	13.6*	0.3
Fc1ccccc1CSc1nnc(-c2cccnc2)o1	3.0	-0.1	4.6*	5.2	2.6	14.5*	10.6*	0.5
Cc1ccsc1/C=c1\sc2ncnn2c1=O	0.3	-0.7	0.3	-0.2	0.5	13.7*	1.6	0.1
